FadD28 binding: inhibitors of Mycobacterium tuberculosis FadD28 bisubstrate binding; FadD28 bisubstrate probe binding, fluorescence polarization; inhibition, % at 12.5 µM; 360,000 compounds, 0.22% hits; in the data active = inhibition above about 8.5%, passing the limit was not always enough; inconclusive = no clear call, values can overlap the other calls
Mtb FBA inh: inhibits M. tuberculosis FBA enzyme. P9WQA3. purified M. tuberculosis FBA, fluorescence read-out. inhibition, % at 1 µM. 360,000 compounds, 2.3% hits. AID 588726;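 also: 0% = vehicle and 100% = reference inhibitor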
Target sequence (P9WQA3 whole entry, looked up): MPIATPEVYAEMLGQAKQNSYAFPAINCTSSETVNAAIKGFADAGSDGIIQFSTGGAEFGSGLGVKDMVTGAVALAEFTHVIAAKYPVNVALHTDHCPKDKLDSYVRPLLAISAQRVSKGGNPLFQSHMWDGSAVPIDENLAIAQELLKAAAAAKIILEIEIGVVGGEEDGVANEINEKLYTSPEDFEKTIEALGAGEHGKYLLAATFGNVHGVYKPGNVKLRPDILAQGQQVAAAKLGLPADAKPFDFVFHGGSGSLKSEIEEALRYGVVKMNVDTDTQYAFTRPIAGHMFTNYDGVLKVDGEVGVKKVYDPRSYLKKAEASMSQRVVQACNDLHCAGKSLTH
Mtb BioA inh: inhibitors of Mycobacterium tuberculosis BioA enzyme. purified M. tuberculosis BioA enzyme, plate reader. inhibition, % at 9.99 µM. 360,000 compounds, 0.096% hits. AID 602481; in the data active = inhibition above about 40%; inconclusive = no clear call, values can overlap the other calls
3CLpro inhibitor: SARS-CoV 3CLpro protease inhibition; AID 1706; recombinant SARS-CoV 3CLpro, quenched FRET peptide cleavage; P0C6X7; 290,000 compounds, 0.14% hits; inhibition, % at 6 µM; in the data active = inhibition above about 12%
GDH-TPI counter-1: counter-screen for M. tuberculosis FBA inhibitors: GDH-TPI coupled enzymes; GDH-TPI coupled enzyme counterscreen, NADH absorbance; inhibition, % at 4.8 µM; 360,000 compounds, 1.2% hits; AID 588335; in the data active = inhibition above about 30%;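 also: 0% = DMSO wells and 100% = wells lacking the enzyme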
Mtb FBA confirm: confirmation of M. tuberculosis fructose-bisphosphate aldolase inhibitors | shares compounds with Mtb FBA inh | purified M. tuberculosis FBA, fluorescence read-out | inhibition, % at 1 µM | 5,600 compounds, 78% hits | AID 651616;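 also: 0% = vehicle wells and 100% = reference inhibitor wells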
GDH-TPI counter-2: inhibits GDH-TPI coupling enzymes, flagging Mtb FBA hits | GDH-TPI coupled enzyme counterscreen, fluorescence | 5,600 compounds, 81% hits | inhibition, % at 1 µM | shares compounds with Mtb FBA inh; in the data active = inhibition above about 10%
The depositor's hits bear a star; ? = inconclusive; . = no result given; + = active, no number. This is a sample that favours compounds with a hit; in the whole collection about 3.1% have one here. Rule as the data show it, unless noted: active = inhibition above about 27%; inactive = the rest.

SMILES	FadD28 binding	Mtb FBA inh	Mtb BioA inh	3CLpro inhibitor	GDH-TPI counter-1	Mtb FBA confirm	GDH-TPI counter-2
CCc1nnc(SCc2cn3c(C)cc(C)nc3n2)n1N	-1	39*	-1	-8	-5	45*	53*
CCN(CC)S(=O)(=O)c1ccc2c3c(cccc13)C(=O)N2	-2	6	3	1	16	.	.
COc1cccc(C=NNc2nc3ccccc3s2)c1OC	-4	1	-1	.	14	.	.
c1ccc(-n2nnnc2SCc2cn3ccccc3n2)cc1	-1	-3	-2	-8	6	.	.
COc1ccc(S(=O)(=O)N(C)C[C@@H]2Oc3ccc(N(C)C)cc3C(=O)N([C@@H](C)CO)C[C@H]2C)cc1	.	.	0	.	.	.	.
Cc1cc(O)c(-c2cc(O)c(C)cc2O)cc1O	1	37*	6	4	-6	104*	82*
CN1C(=O)c2ccccc2N(C)C1c1ccc(F)cc1 (configuration not stated)	-2	54*	2	2	1	40*	35*
C[C@@H]1CN([C@H](C)CO)S(=O)(=O)c2ccc(C#CC3CC3)cc2O[C@H]1CN(C)C(=O)C1CCC1	.	.	1	.	.	.	.
Clc1ccc(-c2cn3cc(Cl)ccc3n2)cc1	-5	6	.	3	-3	.	.
OC1CCC(Nc2ccn3nc(-c4cccc(OCc5ccccc5)c4)cc3n2)CC1 (configuration not stated)	-6	29*	-1	.	8	54*	39*
CNC(=O)C[C@H]1CC[C@@H]2[C@H](COc3ccc(NC(=O)c4ccccc4OC)cc3C(=O)N2C)O1	.	.	5	.	.	.	.
O=C(N/N=C/c1ccc2c(c1)OCO2)c1cc(-c2ccc(F)cc2)nc2ccccc12	-6	0	-2	5	22	.	.
NC(=O)c1sc2nc(-c3cccs3)ccc2c1N	1	76*	0	-5	25	62*	56*
O=C1CCCCC1Oc1ccc2ccc(=O)oc2c1 (configuration not stated)	-4	58*	-1	1	9	+	174*
CC(=O)c1cc2c(s1)-c1cc(F)ccc1OC2	-2	87*	.	2	20	63*	51*
O=C(c1cc(-c2cccs2)nc2ccccc12)N1CCN(CCO)CC1	-4	99*	0	.	8	+	+
Cc1ccc(S(=O)(=O)Nc2ccc3c(c2)C(=O)N([C@@H](C)CO)C[C@H](C)[C@H](CN(C)Cc2ccc(C(=O)O)cc2)OCCCC[C@H](C)O3)cc1	.	.	1	.	.	.	.
CCC(=O)N1C[C@H]2[C@@H](c3ccccc31)[C@H](CO)N2Cc1cc(F)ccc1F	.	.	3	.	.	.	.
CSCC[C@H](NC(=O)Cc1c(C)c2c(cc(C)c3c(C)c(C)oc32)oc1=O)C(=O)O	-2	20	0	3	17	.	.
COc1ccc2oc(C(=O)OCC(=O)N(CCC#N)c3ccccc3)c(C)c2c1	-3	39*	-1	2	-1	1	-5
Cc1c(N2C(=O)CS/C2=N\N=C\c2ccc(Cl)cc2)c(=O)n(-c2ccccc2)n1C	-4	1	0	2	10	.	.
Cc1c(OC(C)C(=O)O)ccc2c(-c3ccccc3)cc(=O)oc12 (configuration not stated)	-1	35*	4	2	19	55*	39*
Cc1noc(C)c1S(=O)(=O)Nc1ccc2c(c1)C(=O)N([C@@H](C)CO)C[C@H](C)[C@@H](CN(C)CC1CC1)O2	.	.	0	.	.	.	.
C[C@H](CO)N1C[C@H](C)[C@@H](CN(C)C(=O)CC2CC2)Oc2ncc(-c3ccc(C#N)cc3)cc2C1=O	.	.	-1	.	.	.	.
Cn1c(-c2ccc(Cl)nc2)nc2ccccc21	0	37*	2	-7	-1	113*	83*
SMILES	FadD28 binding	Mtb FBA inh	Mtb BioA inh	3CLpro inhibitor	GDH-TPI counter-1	Mtb FBA confirm	GDH-TPI counter-2
N#Cc1ccc(-c2ccc(OCC(O)Cn3nnc4ccccc43)cc2)cc1 (configuration not stated)	-4	31*	1	0	3	+	+
COc1ccc(CN(C)C[C@@H]2OCCCC[C@H](C)Oc3ccc(NS(=O)(=O)c4cccs4)cc3C(=O)N([C@@H](C)CO)C[C@H]2C)cc1	.	.	1	.	.	.	.
COCC(=O)Nc1ccc2c(c1)[C@H]1C[C@@H](CC(=O)NCCN3CCCCC3)O[C@H](CO)[C@H]1O2	.	.	2	.	.	.	.
C[C@H]1CN([C@@H](C)CO)C(=O)c2ccccc2-c2ccccc2CO[C@H]1CN(C)C(=O)c1ccncc1	.	.	1	.	.	.	.
COC(=O)c1[nH]c2cc(OC)c(OC)cc2c1NC(=O)CN1C[C@H]2C[C@@H](C1)c1cccc(=O)n1C2	-2	37*	0	.	11	69*	54*
COc1cc2c3c([nH]c2cc1F)C(=O)NCC3	-5	102*	-1	.	-4	71*	46*
COc1cc2cc(CN(CCO)S(=O)(=O)c3ccccc3Cl)c(=O)[nH]c2cc1OC	-1	49*	.	0	33*	118*	101*
Cc1ccc(S(=O)(=O)N[C@H]2C=C[C@H](CC(=O)NCc3ccc(Cl)c(Cl)c3)O[C@H]2CO)cc1	.	.	-2	.	.	.	.
COc1ccccc1-c1oc2ccccc2c1C#CC(C)(C)O	-9	55*	0	.	14	+	+
O=C(N[C@@H]1CC[C@@H](CC(=O)N2CCCCC2)O[C@@H]1CO)c1ccccn1	.	.	-2	.	.	.	.
C[C@@H]1CN([C@H](C)CO)C(=O)c2cc(-c3ccncc3)cnc2O[C@H]1CN(C)C(=O)Nc1ccc2c(c1)OCO2	.	.	2	.	.	.	.
Cn1c(/C(C#N)=C/c2ccncc2)nc2ccccc21	-2	4	-1	-1	8	.	.
CCOc1ccc(NC(=O)C2C(c3ccccc3)C2(Cl)Cl)cc1 (configuration not stated)	-1	1	-4	5	17	.	.
Cc1cc(=O)oc(C)c1C(=O)NCC(C)C	-1	2	-1	-1	7	.	.
Cc1cc(=O)oc2cc(OCC(=O)OCC(=O)Nc3ccc(C(C)C)cc3)ccc12	-2	29*	.	2	6	86*	69*
CCOc1ccc(NC(=O)C(=O)NCCCn2ccnc2)cc1	-1	44*	-2	-1	3	197*	164*
O=c1cc(-c2cccc(F)c2)oc2ccccc12	-3	-2	1	.	9	.	.
O=C(Cc1ccc(Cl)cc1)Nc1ccc2c(c1)C(=O)NC2=O	0	60*	.	2	5	51*	35*
CC(=O)NN1C(=O)c2ccccc2NC1c1ccco1 (configuration not stated)	-1	32*	1	-1	-2	39*	23*
COc1ccc(-c2nnc(NC(=O)C(C)C)s2)c(OC)c1	0	36*	-2	-4	18	101*	102*
Cc1ccc2nc(C)c(C(=O)N/N=C/c3cccs3)cc2c1	-1	-1	.	-3	18	.	.

Screening results: PubChem, several laboratories
